Jurkat viability – cytotoxicity toward Jurkat cells | hit rate 1.2% among 56,000 | Jurkat E6.1 viability, ATP luminescence, 48 h | inhibition, % at 4 µM;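 active = inhibition above the mean inhibition of all tested compounds plus 3 SD, cut at about 28% in these data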
SKBR3 24h inh – SK-BR-3 proliferation inhibitors | hit rate 0.47% among 41,000 | viability, % at 10 µM | SK-BR-3 viability, CellTiter-Glo ATP luminescence, 24 h; hits give low values;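 active = viability at or below the median of all test compounds minus 3 SD, in both replicates if run twice, cut at about 45% in these data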
Her2 expr inh – Her2 kinase expression inhibition | P04626 | SKBR-3 HER2 protein level, AlphaScreen, 18-24 h; hits give low values | HER2 level % of control, % at 10 µM | hit rate 0.69% among 65,000 | AID 645;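 active = HER2 level under 5% of the carrier-only control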;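 note: lower value means stronger loss of Her2 protein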
Target sequence (P04626 whole entry, looked up): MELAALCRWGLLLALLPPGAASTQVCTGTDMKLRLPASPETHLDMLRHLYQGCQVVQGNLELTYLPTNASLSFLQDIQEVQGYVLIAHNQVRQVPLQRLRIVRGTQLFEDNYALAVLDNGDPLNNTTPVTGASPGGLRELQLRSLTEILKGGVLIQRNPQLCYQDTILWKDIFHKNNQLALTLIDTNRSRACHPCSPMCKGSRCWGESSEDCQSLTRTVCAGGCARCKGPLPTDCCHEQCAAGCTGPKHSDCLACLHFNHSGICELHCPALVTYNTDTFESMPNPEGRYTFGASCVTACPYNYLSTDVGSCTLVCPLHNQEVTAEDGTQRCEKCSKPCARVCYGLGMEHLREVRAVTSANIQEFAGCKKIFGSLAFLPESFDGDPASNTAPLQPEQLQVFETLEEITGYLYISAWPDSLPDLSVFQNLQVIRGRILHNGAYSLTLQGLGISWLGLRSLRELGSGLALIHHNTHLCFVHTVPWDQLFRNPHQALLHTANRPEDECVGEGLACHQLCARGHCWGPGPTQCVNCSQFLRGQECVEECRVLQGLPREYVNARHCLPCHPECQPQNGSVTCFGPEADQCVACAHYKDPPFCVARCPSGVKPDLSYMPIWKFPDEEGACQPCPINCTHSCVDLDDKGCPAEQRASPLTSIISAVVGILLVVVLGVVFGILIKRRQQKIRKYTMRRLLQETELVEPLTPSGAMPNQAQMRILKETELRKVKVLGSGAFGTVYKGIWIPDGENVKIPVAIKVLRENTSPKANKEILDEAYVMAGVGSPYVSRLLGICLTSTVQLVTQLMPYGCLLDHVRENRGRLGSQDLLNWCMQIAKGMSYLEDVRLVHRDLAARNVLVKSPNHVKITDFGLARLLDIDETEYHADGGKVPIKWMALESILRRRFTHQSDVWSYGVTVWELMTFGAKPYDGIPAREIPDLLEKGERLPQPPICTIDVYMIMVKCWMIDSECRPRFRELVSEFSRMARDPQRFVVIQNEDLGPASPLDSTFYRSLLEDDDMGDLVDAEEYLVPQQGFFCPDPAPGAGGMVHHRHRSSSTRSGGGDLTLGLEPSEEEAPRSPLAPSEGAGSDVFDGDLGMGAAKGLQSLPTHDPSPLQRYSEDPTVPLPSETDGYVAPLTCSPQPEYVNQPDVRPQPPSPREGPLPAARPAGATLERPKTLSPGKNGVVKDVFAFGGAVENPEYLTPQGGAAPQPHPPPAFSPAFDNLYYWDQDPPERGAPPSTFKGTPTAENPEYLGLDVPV
Large screens that a line does not name were inactive. A selection: hits, their analogues and other compounds. The true share with any hit is near 2%.

Nc1c(C(=O)NCc2ccc3c(c2)OCO3)c2nc3ccccc3nc2n1CCCN1CCOCC1	Her2 expr inh 3.8
CCCn1c(=O)n(C)c(=O)c2c3oc(=O)c(NC(=O)c4ccc(F)cc4)cc3[nH]c21	none (no result: SKBR3 24h inh)
CC(NC(=O)COc1ccccc1)C(c1ccccc1)N1CCN(C)CC1 (configuration not stated)	none (no result: Jurkat viability)
O=C(CN1C(=O)c2ccccc2S1(=O)=O)NCCSc1ccccc1	SKBR3 24h inh 44
COc1ccccc1-c1c(C)nn2c(N3CCC4(CC3)OCCO4)cc(C)nc12	none (no result: SKBR3 24h inh)
CCc1nnc(NC(=O)CSc2nnc(-c3ccc(O)cc3)n2-c2ccccc2)s1	none (no result: SKBR3 24h inh)
N#CCCn1c(Cl)nc2ccccc21	none
COc1ccc(C(=O)C(CN2CCOCC2)c2ccccc2)cc1F (configuration not stated)	Jurkat viability 96
CCCC1=C(C(=O)OCC)C(c2ccc(NC(C)=O)cc2)NC(=O)N1 (configuration not stated)	none
Cc1cc(NC(=O)COC(=O)c2ccc(S(=O)(=O)N3CCCc4ccccc43)cc2)no1	Jurkat viability 64 (no result: SKBR3 24h inh)
Cc1csc(SCCn2c(N3CCN(c4ccccc4)CC3)nc3c2c(=O)[nH]c(=O)n3C)n1	none
O=C1C2ON(c3ccc(Cl)cc3)C(c3ccco3)C2C(=O)N1c1ccccc1 (configuration not stated)	none (no result: SKBR3 24h inh)
CCOC(=O)c1cnc2nc[nH]n2c1=O	none (no result: SKBR3 24h inh)
Cc1ccc2[nH]c(C)c(CN(C)C3CCN(C)CC3)c(=O)c2c1	SKBR3 24h inh 26
COc1cc(CNc2cc(C)ccc2C)cc(OC)c1OC	none (no result: SKBR3 24h inh)
COc1ccc(-c2nnc(SCC(=O)Nc3ncc(C)s3)n2-c2ccccc2)cc1OC	Jurkat viability 50
CCc1ccc2oc(-c3cc(N)cc(C)c3O)nc2c1	Jurkat viability 47
O=C(c1cc2nc3c(c(C(F)(F)F)n2n1)CCc1ccccc1-3)N1CCN2CCCC2C1 (configuration not stated)	none
COC(=O)Nc1ccc(S(=O)(=O)N(CCO)CC(F)(F)C(F)F)cc1	Her2 expr inh -19
COc1ccc(S(=O)(=O)N(C)CC(=O)N2CCC(C(N)=O)CC2)cc1Cl	none
CCc1nc(C)ccc1OCC(=O)NCCCN(C)C	Her2 expr inh -28
COC(=O)C1C(=O)c2c([nH]c(C(=O)OC3CCCC3)c2C)CC1C (configuration not stated)	none (no result: Jurkat viability, SKBR3 24h inh)
CCOC(=O)C1=C(C)N=c2s/c(=C\c3ccncc3)c(=O)n2C1c1ccc2c(c1)OCO2 (configuration not stated)	Her2 expr inh -75 (no result: Jurkat viability)
C=CCOC(=O)c1[nH]c2c(c1C)C(=O)CC(c1ccco1)C2 (configuration not stated)	Jurkat viability 100 (no result: SKBR3 24h inh)
COc1ccc(-c2cn3c4c(sc3n2)CCCC4)cc1	none (no result: Her2 expr inh)
O=C(Oc1ccc2ccccc2c1)c1ccco1	none (no result: SKBR3 24h inh)
COc1ccc(OC)c(S(=O)(=O)Nc2cc(OC)c(Cl)cc2OC)c1	none
Cc1noc(C)c1CSc1nc2ccccc2nc1NS(=O)(=O)c1ccc(Cl)cc1	Jurkat viability 76 (no result: SKBR3 24h inh)
Cc1[nH]c2ccccc2c1C(=O)COC(=O)C1CCC(=O)N1 (configuration not stated)	Her2 expr inh -21 (no result: SKBR3 24h inh)
CCn1c(CSc2ncccn2)nnc1SCC(=O)N1CCc2ccccc21	none
CC(C)Oc1cccc(C(=O)O)c1	none
COC(=O)c1[nH]c2ccc(C)cc2c1NC(=O)CN1CCCCC1C (configuration not stated)	none
CN1CCN(CC#CCn2c3ccccc3c3ccccc32)CC1	none
COc1cc(NC(=O)CN2C(=O)c3ccccc3S2(=O)=O)c(OC)cc1Cl	none (no result: SKBR3 24h inh)
CCOc1cc(C#N)c(NC(=O)c2ccco2)cc1OCC	Jurkat viability 79
O=C(Nc1ccccc1C(F)(F)F)c1cc(-c2ccccc2O)on1	Jurkat viability 89
O=C1N(CC(=O)N2CCc3ccccc32)CCN1Cc1ccccc1Cl	none (no result: Jurkat viability, SKBR3 24h inh)
CCOC(=O)c1ccc(N=c2sc(C(=O)OC)cc(=O)n2Cc2ccco2)cc1	Her2 expr inh 2.9 (no result: SKBR3 24h inh)
CC1=C(C(=O)OCc2ccc3c(c2)OCO3)C(c2ccc(F)cc2)NC(=O)N1 (configuration not stated)	Jurkat viability 84
Cc1ccc(S(=O)(=O)Cn2nnnc2CN(Cc2ccco2)CC2CCCO2)cc1 (configuration not stated)	none
Cc1nn(C(=O)c2ccc3c(c2)OCO3)c(N)c1-c1ccccc1	none (no result: SKBR3 24h inh)
CCCCn1c(NC(C)CC)nc2c1c(=O)[nH]c(=O)n2C (configuration not stated)	none
CCC(Sc1nc2cc3c(cc2c(=O)n1Cc1ccco1)OCO3)C(=O)Nc1ccccc1OC (configuration not stated)	none (no result: Jurkat viability, SKBR3 24h inh)
O=C(c1ccccc1)c1ccc(C(=O)N2CCOCC2)cc1	none (no result: SKBR3 24h inh)
C/C=C/COC(=O)c1[nH]c2c(c1C)C(=O)CC(c1ccco1)C2 (configuration not stated)	Jurkat viability 99 (no result: SKBR3 24h inh)
O=C(NCc1cccs1)C1CCN(c2ccc(S(=O)(=O)N3CCOCC3)cc2Cl)CC1	Jurkat viability 91
COc1ccc(N2CCN(Cc3cc(=O)oc4cc(C)c(Cl)c(C)c34)CC2)cc1	SKBR3 24h inh 42
O=C(O)c1cccnc1SCCc1ccccc1	none (no result: Her2 expr inh)
Cc1cccc(C)c1NC(=O)CSc1nnc(CCCCCNC(=O)OC(C)(C)C)o1	none
COc1ccc(OC)c(NS(=O)(=O)Cc2ccccc2)c1	none (no result: SKBR3 24h inh)
CC1(C)Cc2c(sc3nc(SCC#N)n(C4CCCCC4)c(=O)c23)CO1	none (no result: Jurkat viability)
O=C(CSc1nc2ccccc2c(=O)[nH]1)N1CCCCCC1	none (no result: SKBR3 24h inh)
COCc1cc(C)nc(Nc2ccc(C)cc2C)c1C#N	SKBR3 24h inh 38
COc1ccc(C2C3=C(CCCC3=O)Nc3nc4ccccc4n32)c(OC)c1OC (configuration not stated)	none
Cc1ccc2[nH]c(=O)c(C(c3nnnn3CC3CCCO3)N3CCCc4ccccc43)cc2c1 (configuration not stated)	none
COc1ccccc1NS(=O)(=O)c1ccc(OC)c(OC)c1	SKBR3 24h inh 29
COc1ccccc1-c1cc(C(F)(F)F)nc(S(=O)(=O)CCCC(=O)Nc2cc(C)on2)n1	Her2 expr inh -16
O=C1C(c2ccncc2)N(CCC2=CCCCC2)C(=O)CN1C1CCCCC1 (configuration not stated)	none (no result: Jurkat viability, SKBR3 24h inh)
COc1ccccc1-c1cc(C(=O)Nc2cc(C)on2)no1	none
CCC(Sc1nc2cc3c(cc2c(=O)n1Cc1ccco1)OCO3)C(=O)Nc1cccc(OC)c1 (configuration not stated)	Her2 expr inh -17 (no result: Jurkat viability, SKBR3 24h inh)
Cc1cc(C(=O)Nc2ccccc2C(F)(F)F)no1	none
CCC(C)NS(=O)(=O)c1ccc(S(=O)(=O)Nc2cc3c(cc2C(C)=O)OCO3)cc1 (configuration not stated)	none (no result: SKBR3 24h inh)
CCc1ccc2oc(-c3cc(N)ccc3O)nc2c1	none
CCOc1cc(NC(=O)c2ccco2)c(OCC)cc1NC(=O)c1cc(OC)c(OC)c(OC)c1	none
COc1cccc(Cn2c(NCc3ccco3)nc3c2c(=O)n(C)c(=O)n3C)c1	none (no result: Jurkat viability)
CC(C)Oc1snc(Cl)c1C(N)=O	none (no result: Jurkat viability)
COc1ccccc1N1CCN(S(=O)(=O)c2ccc(Cl)s2)CC1	none
CCOC(=O)C1CCCN(C(=O)c2cc3c(-c4cccc(OC)c4)nn(C)c3s2)C1 (configuration not stated)	Jurkat viability 79 (no result: SKBR3 24h inh)
COC(=O)c1[nH]c2ccc(C)cc2c1NC(=O)CN1CCCc2ccccc21	Her2 expr inh -22
